Records with an inconclusive call do not appear. Entries that show only a call come without a potency. Active and inactive are the calls of the source. Calls follow the shape of the full dose curve.
Test: Cytotoxicity counterscreen for inhibitors of SARS-CoV-2 cell entry (AID 1645845); also: nearly all actives have a fitted effect of over 50% in size
Settings: cell viability (SARS-CoV-2 entry assay cells); series mostly up to 57.1 µM
Method in brief: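 ATP-content luminescence (ATPLite 1step, 15 min RT) read after 48 h compound exposure of Expi293F cells stably expressing human ACE2; normalized to cells-only wells and media-only wells.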

With Cc1ccc(/C(=C\CN2CCCC2)c2ccccn2)cc1 as the compound, how does the Potency read?
Its Potency is “inactive”.

Which Potency does the source give for CN1C[C@H](C(=O)N[C@]2(C)O[C@@]3(O)[C@@H]4CCCN4C(=O)[C@H](Cc4ccccc4)N3C2=O)C[C@@H]2c3cccc4[nH]cc(c34)C[C@H]21 here?
Its Potency is “inactive”.

With CCCS(=O)c1ccc2nc(NC(=O)OC)[nH]c2c1 (stereo not given) as the compound, how does the Potency read?
The Potency was “inactive”.

With CC#C[C@]1(O)CC[C@H]2[C@@H]3C[C@H](C)C4=CC(=O)CC[C@]4(C)[C@H]3CC[C@@]21C as the compound, how does the Potency read?
The Potency was “inactive”.

Which Potency does the source give for COc1cc(N)c(Cl)cc1C(=O)NC1CCN(CCCOc2ccc(F)cc2)CC1OC (stereo not given) here?
The Potency was “inactive”.

Which Potency does the source give for CN1CCC(OC(c2ccccc2)c2ccccc2)CC1 here?
The Potency was “inactive”.

For CCOC(=O)Cn1cccc1-c1nc(-c2ccc(OC)cc2)c(-c2ccc(OC)cc2)s1, which Potency is on record?
The Potency was “inactive”.

Which Potency does the source give for N#C/C(=C1/SC[C@@H](c2ccc(Cl)cc2Cl)S1)n1ccnc1 here?
Its Potency is “inactive”.

For COc1cccc(CCc2ccccc2OCC(CN(C)C)OC(=O)CCC(=O)O)c1 (stereo not given), which Potency is on record?
The Potency was “inactive”.

With COc1cc(C(=O)OCCCN2CCCN(CCCOC(=O)c3cc(OC)c(OC)c(OC)c3)CC2)cc(OC)c1OC as the compound, how does the Potency read?
The Potency was “inactive”.

With C=C1c2cccc(O)c2C(O)=C2C(=O)[C@]3(O)C(O)=C(C(N)=O)C(=O)[C@@H](N(C)C)[C@@H]3[C@@H](O)[C@H]12 as the compound, how does the Potency read?
The Potency was “inactive”.

For CCOC(=O)[C@H](CCc1ccccc1)N[C@@H](C)C(=O)N(CC(=O)O)C1Cc2ccccc2C1, which Potency is on record?
Its Potency is “inactive”.

For COc1cc(O)c(C(=O)c2ccccc2)cc1S(=O)(=O)O, which Potency is on record?
Its Potency is “inactive”.

For O=C1C(CCS(=O)c2ccccc2)C(=O)N(c2ccccc2)N1c1ccccc1 (stereo not given), which Potency is on record?
The Potency was “inactive”.

With CCCCC/C=C\C/C=C\CCCCCCCC(=O)NC(C)c1ccccc1 (stereo not given) as the compound, how does the Potency read?
Its Potency is “inactive”.
